For 108 sequences, z-score results are on record in PubChem BioAssay AID1508600 (Functional Genomics Laboratory (NCATS/FGL), 2020).

The whole screen tested about 53,000 sequences, of which about 3,700 (7%) were called active. The full list was thinned out, with actives kept by preference. A number with no mark means an inactive call.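 The calls were made as follows: active = gene knockdowns whose robust z-score for IL-1 alpha signal is at least 2 or at most -2, so actives lie on both sides; inactive = the rest.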

The assay in a line: Components of the Cytosolic LPS Sensing Pathway: Gene Identification via Genome-wide siRNA Screen.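 Also: robust z of the log signal after scaling to non-targeting control siRNA wells of the plate.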 The settings on record: RAW264.7 macrophages, IL-1a HTRF, actives lie on both sides, screened at 100 nM (by protocol), cells primed 5 h with Pam3CSK4 first. The method, boiled down:
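Three distinct siRNAs per gene were tested singly at 100 nM in RAW264.7 macrophages. Following Pam3CSK4 priming and 24 hour LipidA transfection, IL-1a secretion was read by HTRF.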
For ACCCUCACCUCGCAUGACUTT against Pcbd2, the z-score is -1.57. For GGAGUUCGUACCCUUAUCCTT against Rtel1 the value was -2.2 (active); for UACUCGUAUUCUUAAUUGCTT against Acsl1, -0.272. For GCCAGUGUUGGUUAUAAAATT against Isg15, the z-score was 0.673. With GGGACCAUUCUGAAGAUGATT against Acot7, the z-score was -1.76.

On to GGAGAAGUCCAUACGGAUCTT against Gpr18, for which the z-score is 0.184.

For the sequence GGUUUCCUUUAUCAAGAAGTT against Snrnp25, the z-score was -0.00388. GGACUAUCAUCUGAUGCCATT against Klhl18: the z-score was 2.45 (active). As for GGUCAAAAUAGAAGGAGUATT against Klhl4, the figure is 0.124; as for AGAACGGAACCAUAGGGAATT against Cmc2, -0.897.

Take CCAAACGGAAGUAUCUUAUTT against Tmem128: the z-score was 0.246.

For GGGAAUGAAAAGUCAAAAGTT against Stard7, the z-score was -0.047.

Turning to GCUCUGAAAUGUCUCUCCATT against H2-D1, the z-score is -0.613. GCAAGUGCGGAAGAAAGGATT against Afap1l2: the z-score was 0.0285. As to GGACAUGACUCUAAAAAAATT against Slc44a3, the z-score was 4.43 (active). CCAAGACUGUGACAAGUUUTT against Ctsz: the z-score is -0.557. As for GCAAAUGCACACUCUAGGATT against Ptprn2, the figure is -0.0741; as for GCUGGACAUCGACUUUGGATT against Prnd, -1.54; as for CGAGAUGUUUAUUCAACAUTT against Tcf23, -0.431. For GCCGCUACCUAUGAUGUCCTT against Kcne4 the value was 0.385; for GGUUCUGAGUAUUUAAAGCTT against Nt5dc3, 2.21 (active); for AUCUUUCAGUCACACGACCTT against A730085E03Rik, -0.942.

For the sequence GGUGCUGGAGAAGAACAUGTT against Map2k3, the z-score was 1.51.

On to CGCUGCAUUAAAGACUAAATT against Kcnj10, for which the z-score is 0.414.

For GGCCCAGUGACUAUGGAAUTT against Mpnd, the z-score was -2.68 (active). Regarding GCUAACUUACCCAAAGAAATT against Tnfaip3, the z-score is 1.41. As to GGAUUUCAGCGAAGUGUACTT against Mapk11, the z-score was -0.395. Turning to GGCAUUCAGAAAUCCAGUATT against Zdhhc2, the z-score was -0.942. For CGAGGACUACUAGAAGAAATT against Trpc1 the value was 2.36 (active); for GCUAGAGUAUGAGAACUUCTT against Cdc14b, 0.233; for GGCUUGAUGAAGAGAAUAUTT against Oog4, -1.45. For GCAUUGUGCUGAUGUGCGGTT against Ap1ar the value was 3.01 (active). For GGAGAAAAUUCAAGUCACCTT against Olfr663 the value was 0.215. With GGACAAGUUGUUGGACUACTT against Hltf, the z-score was -1.02. For the sequence GGAACCUAUCCAAGAAGUATT against Ckap2, the z-score is 0.428. On to GGAUCUUCUCUGCCUAUAUTT against Arpc1b, for which the z-score is -1.42. Consider GGUAGAUCCUAUCCUGUCUTT against Foxo4, for which the z-score was -2.57 (active). Turning to GCUUCCUCUUAUCAUAUAATT against Rgs13, the z-score is -0.119. As for GGCCAUAUUUGUGACUGUGTT against Hao1, the figure is -1.58; as for GGAGUUUCAACUCUUCUUCTT against Necab2, -0.576; as for GGUGAUCACAAAUAUGAUGTT against Ubxn2b, -0.173. As for CCCUUCUUCGGGUUUUAACTT against Kcna3, the figure is 3.08 (active); as for CCUCGACAUCUAAUGAAGATT against 4933405O20Rik, -1.58; as for GGAAGGGACUGAUCGGUACTT against Igsf8, 1.61. As for GCCUAAGAUCUGGACCUAATT against Timm44, the z-score is -0.35. For GGUUCUACAUGUGAAACAATT against Zfp143, the z-score was -2.15 (active).

CCCGUUGUAUACAAAUACCTT against Tmem41b: the z-score is 0.579.

CCCGACUGAAUGCUCGGAUTT against Rnf220: the z-score is 0.386. For GGCAGAGCCAGAAAAAUUGTT against Slc30a1 the value was 0.306; for GCGGCUUUGGCAAUUCUCUTT against Olfr1361, -1.13; for GCAAAACUGAACAAAGUACTT against Xirp2, 0.658.

For the sequence GCCUGAAGAGAGUCUUAUCTT against Bnip5, the z-score is 1.09. As for GGGCAUAUUUGGAAUCUGATT against Rtn4, the figure is 2.51 (active); as for CCAUGAGACAAGAUUUAGATT against Olfr818, -0.751; as for CCUGUAGGAGUGACUUCCUTT against Crbn, 0.223. In the case of CGCAAAAACUGGUGUAACCTT against Arhgef1, the z-score was -0.958. On to CCCUGGUUGUUUGUAGAGUTT against Armt1, for which the z-score was 2.38 (active).

For the sequence GGCGAGUUUUCCUCUUCAGTT against Sync, the z-score is 1.08. For GCUAAAGUGAGCAGCGGGATT against Gipc3 the value was 0.218; for GCGGUCACACCAAAAGUCATT against Olfr1466, -1.56. As for “GGCCAGUCCAAAGACCAUCTT against Hsd3b7”, the figure is 1.95; as for GGAUGAGGAAAACUUCCAGTT against Mup5, 2.61 (active). Take “GCAUUGUCAUGAUACAACATT against Fem1b”: the z-score was 0.793. As for “GGGCUACAGCAUGUAUGAGTT against Zc3h4”, the figure is 0.814; as for GCCAGUGUUAUCCAGGACUTT against Cggbp1, 1.35; as for GCACUUCUUUGUGCAAAGCTT against Shfl, -0.311. In the case of GGCUAAAUCUCACACUCCATT against Mzb1, the z-score was -2.18 (active). As for GCGAAUCCACUUAAUUCGATT against Abhd4, the z-score was 1.35. Turning to GGAUCCUUUGGUUAUAAGATT against Nav1, the z-score is -1.28. For GGACUUGAUGACAGUGAAUTT against Strada the value was -2.27 (active); for GCCACUAAGAAUCAGACAUTT against Ryr1, -0.382; for GGAGACGAGAAACAAACCCTT against Diaph2, 1.68. With GGUCAACCUAAACCAGCAGTT against Csn1s2a, the z-score was -0.182. As for GGAGGAAUACGUAUACUUCTT against Dipk1c, the figure is 2.16 (active); as for GCAGGCAUCAUCACGACAUTT against Gprc5c, 0.402; as for CCUCAUUCAGGGAGUUCCATT against 2200002J24Rik, -1.52. For CCAUUUAUUUGGACUUGUATT against Lig4, the z-score is 0.303. GGAUCAUAUAUGAAGCACATT against Mybl1: the z-score was -2.16 (active). For GGAUAUGUGAAAUGCAUUGTT against Asb9 the value was 0.219; for CCCAUCUCACUAUUUAAUATT against Lrrc3b, -1.23. As for GCACCAAUAUUAGGCUGACTT against Noct, the figure is 1.73. For GGAGACCCUGGUGAGAAGATT against Emid1 the value was 0.26; for GGACAGUGUCUAGAUAUUGTT against Fbln5, -1.18. With CCUGUUCUGUUAUCAACGGTT against Plxdc1, the z-score was 0.123. With GCGUAUACCAUGCAGAUAUTT against Sigmar1, the z-score was 1.05. Consider GUGAGUAGGUAGGAAGCAUTT against Cd200r2, for which the z-score was -2.56 (active).

Take GCGACCAUUUCGUUUUAGUTT against Frat1: the z-score is 1.07. For CCCGAAAGACAUGUAUUCGTT against Mrps18b the value was -0.38; for GGGAGAGUUCCAUAAAUUGTT against Narf, -0.728. Consider GGCCUCACAGUGCUUUCUCTT against Olfr1232, for which the z-score is 0.0779. For GCCACAGGAUGCUAGCAAATT against Bex2 the value was 0.282; for GGAAAAAACCACGAUUGAGTT against Pecam1, -0.434. Regarding GGUCAUGGUCUGAGAUUCUTT against Txnl4a, the z-score is -2.34 (active).

For GGAGGAGAAGAAGAAGGCCTT against Unc119b, the z-score is 0.28. As for GGUCCUGAAGAAGAUUGCATT against Hmox1, the figure is -0.72; as for GGAACCUCUCAAUUUUGCGTT against Pik3ip1, 0.659; as for GGUCUGCUGUUGAUCGUUCTT against Sct, 1.72. Consider GGCCUUCAUGGAUUAUACCTT against Serpinb9, for which the z-score is 2.09 (active). Consider CCCACUUGCUGAAAAUUGUTT against Ankib1, for which the z-score is -0.338. As for GGAAGGAACUCAAGAAGACTT against Ifrd1, the figure is 2.13 (active); as for GCUCAUUGCACUUGCCAAGTT against Tcea2, -0.0377; as for GCUACUCCAUUUACAUCUATT against H2bc1, -0.122. On to CCUGCUUUGUAUCUCCUCCTT against Csprs, for which the z-score was 0.184.

As to GCCUCUGAGUUGCAUGAGUTT against Ppp2r5b, the z-score is -0.736.

For the sequence CGGUUCUGGUGCAUUCACATT against Olfr242, the z-score is -2.06 (active).

Consider GGUGUUGGCUCACAACCAATT against Fam234b, for which the z-score was -1.67. As for GCUGUCAAAUUAACCUGUGTT against Spin2c, the figure is -2.31 (active); as for GGAAAACUACCUCUUUUGATT against Cbll1, 1.4.
